Assay outcomes from PubChem.
HT1080 IDH1KD tx: qHTS for induction of synthetic lethality in tumor cells producing 2HG: qHTS for the HT-1080-IDH1KD cell line; HT-1080 IDH1 knockdown viability, ATP luminescence, 48 h; AID 686971, 2013; Potency, µM (doses to about 46.1 µM), for the others: at the top dose activity, negative = toxicity, usual class: cytotoxic; 360,000 compounds, 2% hits;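 note: 0% = DMSO wells and -100% = cell-free medium wells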
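% activity derives from luminescence (CellTiter-Glo), normalised to DMSO and no-cell wells. HT-1080-IDH1KD cells, 750/well, had 48 h compound exposure at 37 °C.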
KB-V1 cytotox: qHTS assay for MDR1-selective chemotherapeutics: Primary screen using the drug-selected MDR subline cells KB-V1 | KB-V1 MDR cells viability, CellTiter-Glo, 72 h | 400,000 compounds, 3.4% hits | Potency, µM (highest dose often 46.1 µM), usual class: cytotoxic; note: % is set by controls: 0 for no effect and ±100 for the full control effect; nearly all actives have a fitted effect of over 60% in size
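Cells of the MDR subline KB-V1 are plated, dosed with compound at multiple concentrations, and incubated 72 h at 37 degrees C; CellTiter-Glo is then added and luminescence read after 10 min.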
KB-3-1 cytotox: qHTS assay for MDR1-selective chemotherapeutics: Primary screen using the parental adenocarcinoma cell KB-3-1. KB-3-1 viability, CellTiter-Glo ATP luminescence, 72 h. AID 1347075, 2019. Potency, µM (doses to about 46.1 µM), actives largely listed as cytotoxic. 400,000 compounds, 1.4% hits; note: % is set by controls: 0 for no effect and ±100 for the full control effect; nearly all actives have a fitted effect of over 60% in size
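72 h, 37 °C compound treatment of KB-3-1 parental cells; CellTiter-Glo added, 10 min, luminescence read. Data corrected against DMSO-only plates and normalized before curve fitting.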
HT1080-NT tox: qHTS for induction of synthetic lethality in tumor cells producing 2HG: qHTS for the HT-1080-NT fibrosarcoma cell line; HT-1080-NT fibrosarcoma viability, CellTiter-Glo ATP luminescence, 48 h; Potency, µM (highest dose often 46.1 µM), for the others: at the highest dose activity, negative = less viability, hits mostly cytotoxic; 360,000 compounds, 1.6% hits; AID 686970, 2013;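 note: NT is the 2HG producing partner of a matched IDH1 knockdown line; 0% = DMSO-treated cells and -100% = media-only wells without cells; nearly all actives have a fitted effect of over 55% in size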
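Viability by CellTiter-Glo luminescence after 48 h compound exposure at 37C of HT-1080-NT cells (750/well, RPMI, 5% FBS). % activity scaled between DMSO wells and medium-only wells, then curve-fitted and categorized by curve class.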
MCF10A rerep: A quantitative high throughput screen for small molecules that induce DNA re-replication in MCF 10a normal breast cells; 350,000 compounds, 2.9% hits; Potency, µM (doses to about 46.1 µM), for the others: at the top dose activity, positive = re-replication, hits mostly activators; MCF 10A DNA re-replication, Hoechst nuclear intensity, 48 h; note: % of control where 0% means no effect; nearly all actives have a fitted effect of over 50% in size
SW480 rerep: A quantitative high throughput screen for small molecules that induce DNA re-replication in SW480 colon adenocarcinoma cells; Potency, µM (titrated, usually from 46.1 µM), inactives show at the top dose re-replication activation, hits mostly activators; SW480 DNA re-replication, Hoechst DNA content imaging, 48 h; 340,000 compounds, 1.8% hits; note: % of control where 0% means no effect; nearly all actives have a fitted effect of over 55% in size
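Image-based read-out: total Hoechst fluorescence of nuclei (405 nm excitation, 500-530 nm emission), with hits raising the fraction of high-intensity nuclei. SW480 colon cells incubated 48 hr with compounds at 37 C.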
* marks the source's active call; other numbers are inactive results; i = inactive; ? = inconclusive; . = no result given; [ ] = remark or other dose. Rows were chosen to be rich in hits. Some 7.9% of all compounds tested hit in one or more screens of this group. Calls come from the whole dose curve; as a rule, active = well fitted curve in the direction sought with a large enough effect; inconclusive = small, poorly fitted or top-dose-only effect, or another doubt; inactive = no such curve, though single readings can be large; an effect the other way counts as inactive or inconclusive. Potency is the fitted concentration of half-maximal effect.

SMILES	HT1080 IDH1KD tx	KB-V1 cytotox	KB-3-1 cytotox	HT1080-NT tox	MCF10A rerep	SW480 rerep
CCCc1nnc(SCC(=O)N2C(C)CCCC2C)n1CC1CCCO1 (stereo not given)	-2%	i	i	0%	-2%	-5%
COc1ccccc1CNC(=O)COC(=O)c1cc(C)nc2ccccc12	-7%	.	.	-1%	6%	-4%
O=C(c1oc2ccccc2c1N1CCCCC1)N1CCCCC1	-15%	15µM*	i	-5%	-1%	0%
CC1(C)CC(=O)C2=C(C1)NC(SCC(=O)Nc1ccccc1)=C(C#N)C2c1ccco1 (stereo not given)	-2%	i	i	0%	16µM*	?
CCCN1CCN(C(=S)Nc2ccccc2C(F)(F)F)CC1	-13%	3.3µM*	21µM*	0%	24%	-1%
O=C(Oc1c(Cl)cc(Cl)c2cccnc12)c1cccc([N+](=O)[O-])c1	?	i	15µM*	?	10µM*	?
COc1ccc(S(=O)(=O)N(C)CC(=O)NCCCn2ccnc2)cc1Cl	-1%	i	i	?	12%	1%
CCc1ccc(N=C2NC(=O)/C(=C/c3cc(OC)c(OC)c(OC)c3)S2)cc1	?	?	?	-27%	12µM*	?
CCc1ccc(OCC(=O)NC(NC(=S)Nc2ccc(Cl)cc2)C(Cl)(Cl)Cl)cc1 (stereo not given)	?	3.7µM*	8.2µM*	?	?	-168%
Cc1cc(C)nc(/N=C2\NC(=O)CC(C(=O)O)N2c2ccc(Cl)cc2)n1 (stereo not given)	5%	i	i	14%	0%	3%
COC(=O)c1ccc(-n2c(C)cc(C(=O)COC(=O)CC3Sc4ccccc4NC3=O)c2C)cc1 (stereo not given)	1%	i	i	-1%	15%	-2%
c1cc(-c2cc3nc(NCC4CC4)ccn3n2)ccc1OCCN1CCOCC1	0%	i	i	2%	.	.
C[C@H](O)C#Cc1ccc2c(c1)O[C@@H](CN(C)Cc1ccc(-c3ccccc3)cc1)[C@H](C)CN([C@@H](C)CO)S2(=O)=O	21µM*	?	?	?	.	.
O=C(COC(=O)c1cccc(S(=O)(=O)N2CCCCC2)c1)NC1CCCCC1	10%	i	i	7%	-6%	1%
CN(C)C(=O)c1ccc(Cl)cc1[N+](=O)[O-]	12%	i	i	10%	1%	-2%
Cc1cc(C)cc(C(=O)NCC(=O)N(C)CCOc2ccccc2)c1	3%	i	i	4%[9.24 µM]	-5%	-36%
O=C(Oc1cccc2cccnc12)c1ccco1	-15%	?	?	-21%	?	?
COC(=O)C1=NN(c2cccc(C)c2)C2C(=O)N(c3ccccc3OC)C(=O)C12 (stereo not given)	4%	i	i	1%	-3%	-7%
O=C(COc1coc(CN2CCN(c3ccc(F)cc3)CC2)cc1=O)NC1CCCCC1	-11%	4.1µM*	?	-1%	8%	-1%
Cc1n[nH]c(=S)n1/N=C/c1ccccc1	14%	i	i	11%	-2%	-5%
N/C(=N\OC(=O)c1cccc2ccccc12)c1ccccn1	26µM*	i	i	?	4%	0%
O=C(CO/N=C/c1ccccc1O)N1CCc2ccccc21	-3%	13µM*	i	-3%	6%	1%
c1ccc(-c2c(-c3ccccc3)n(Cc3ccco3)c3ncnc(NCCCn4ccnc4)c23)cc1	18µM*	?	?	18µM*	?	26%
